The supplement of paper PMC9262897, “Low-cost anti-mycobacterial drug discovery using engineered E. coli” (Nature Communications, 2022)
Where a name gives a salt, the structure may show the parent alone. ± gives the standard deviation of the averaged measurements.

Legend:
Experiment in all cases: growth (OD600 after 10 h); higher = more growth (less inhibition)
[1] = test system: E. coli TESEC Alr+ wild-type control; details: compound 0.1 mM; raw OD600 reference: median of DMSO wells 0.241, cell-free background 0.041
Protocol: (§1)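 TESEC Mtb Alr E. coli, or the Alr+ wild-type control, in 384-well plates with Prestwick library compounds at 0.1 mM and 1% DMSO, across arabinose induction levels of 1E3 to 1E7 nM. Growth is read as OD600 after 10 h at 37 °C in triplicate biological replicates.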

E. coli TESEC Mtb Alr [2] = details: compound 0.1 mM
Protocol: as §1

E. coli TESEC Mtb Asd = details: compound 0.1 mM
Protocol: (§2)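 TESEC E. coli strains in which the native enzyme is deleted and replaced by arabinose-inducible Mtb Asd, DapB, CysH or TrpD, each grown in its selective medium. Strains were screened against the Prestwick library at 0.1 mM and 1% DMSO in 384-well format at low and high arabinose induction. Growth is read as OD600 after 10 h in triplicate.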

E. coli TESEC Mtb DapB = details: compound 0.1 mM
Protocol: as §2

[3] = test system: E. coli TESEC Alr+ wild-type control; details: compound 0.1 mM; raw OD600 reference: median of DMSO wells 0.49, cell-free background 0.052
Protocol: (§3)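 TESEC Mtb Alr E. coli (ΔaraC ΔtolC ΔentC Δalr ΔdadX, arabinose-inducible Mtb Alr) or the Alr+ wild-type control strain, grown in defined M9-fructose medium without D-alanine in 96-well plates with Prestwick library compounds at 0.1 mM and 1% DMSO. Low Alr induction is 0.1 µM arabinose and high induction is 10 mM arabinose.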

E. coli TESEC Mtb Alr [4] = details: compound 0.1 mM; remark: listed apart in the source
Protocol: as §3

[5] = arabinose 1000 nM, raw OD600 reference: median of DMSO wells 0.294, cell-free background 0.041
[6] = arabinose 10000 nM, raw OD600 reference: median of DMSO wells 0.264, cell-free background 0.041
[7] = arabinose 100000 nM, raw OD600 reference: median of DMSO wells 0.201, cell-free background 0.041
[8] = arabinose 1000000 nM, raw OD600 reference: median of DMSO wells 0.193, cell-free background 0.041
[9] = arabinose 10000000 nM, raw OD600 reference: median of DMSO wells 0.146, cell-free background 0.041
[10] = arabinose induction (level): High, raw OD600 reference: median of DMSO wells 0.331, cell-free background 0.041
[11] = arabinose induction (level): Low, raw OD600 reference: median of DMSO wells 0.417, cell-free background 0.041
[12] = arabinose induction (level): High, raw OD600 reference: median of DMSO wells […], cell-free background 0.041
[13] = arabinose induction (level): Low, raw OD600 reference: median of DMSO wells 0.227, cell-free background 0.041
[14] = arabinose 100 nM, raw OD600 reference: median of DMSO wells 0.413, cell-free background 0.052
[15] = arabinose 10000000 nM, raw OD600 reference: median of DMSO wells […], cell-free background 0.052

SMILES	growth [1]	growth (E. coli TESEC Mtb Alr [2]; [5])	growth (E. coli TESEC Mtb Alr [2]; [6])	growth (E. coli TESEC Mtb Alr [2]; [7])	growth (E. coli TESEC Mtb Alr [2]; [8])	growth (E. coli TESEC Mtb Alr [2]; [9])	growth (E. coli TESEC Mtb Asd; [10])	growth (E. coli TESEC Mtb Asd; [11])	growth (E. coli TESEC Mtb DapB; [12])	growth (E. coli TESEC Mtb DapB; [13])	growth [3]	growth (E. coli TESEC Mtb Alr [4]; [14])	growth (E. coli TESEC Mtb Alr [4]; [15])
C=CCSCC1Nc2cc(Cl)c(S(N)(=O)=O)cc2S(=O)(=O)N1 (centres undefined) [Althiazide]	0.244 ± 0.006	0.301 ± 0.019	0.2578 ± 0.0023	0.219 ± 0.016	0.183 ± 0.011	0.141 ± 0.0034	0.261 ± 0.052	0.441 ± 0.019	0.209 ± 0.0088	0.242 ± 0.018	0.444 ± 0.049	0.383 ± 0.006	0.326 ± 0.012
N[C@@H]1CONC1=O [D-cycloserine]	0.246 ± 0.0051	0.0374 ± 0.00045	0.0389 ± 0.00083	0.277 ± 0.0054	0.155 ± 0.0017	0.132 ± 0.0031	0.252 ± 0.066	0.354 ± 0.081	0.2176 ± 0.0016	0.245 ± 0.044	0.399 ± 0.14	0.0455 ± 0.00047	0.328 ± 0.015
CCN(CC)CC(=O)Nc1c(C)cccc1C [Lidocaine hydrochloride]	0.238 ± 0.0076	0.256 ± 0.062	0.273 ± 0.017	0.194 ± 0.01	0.183 ± 0.0033	0.146 ± 0.0067	0.267 ± 0.048	0.403 ± 0.057	0.204 ± 0.0083	0.235 ± 0.048	0.586 ± 0.028	0.41 ± 0.0091	0.345 ± 0.019
CC(=O)OCC(CCn1cnc2cnc(N)nc21)COC(C)=O [Famciclovir]	0.23 ± 0.005	0.288 ± 0.0069	0.269 ± 0.0058	0.184 ± 0.031	0.21 ± 0.021	0.14 ± 0.0045	0.284 ± 0.048	0.386 ± 0.039	0.179 ± 0.0051	0.199 ± 0.031	0.56 ± 0.17	0.4163 ± 0.0038	0.346 ± 0.0062
C#CCN(C)Cc1ccccc1 [Pargyline hydrochloride]	0.25 ± 0.0048	0.291 ± 0.0091	0.278 ± 0.0057	0.206 ± 0.02	0.19 ± 0.0033	0.142 ± 0.0058	0.34 ± 0.035	0.429 ± 0.047	0.177 ± 0.0081	0.194 ± 0.0055	0.516 ± 0.11	0.412 ± 0.0092	0.357 ± 0.007
O=C(CCNNC(=O)c1ccncc1)NCc1ccccc1 [Nialamide]	0.237 ± 0.0061	0.28 ± 0.01	0.276 ± 0.0091	0.193 ± 0.018	0.208 ± 0.0031	0.144 ± 0.0023	0.237 ± 0.041	0.346 ± 0.062	0.217 ± 0.034	0.249 ± 0.014	0.516 ± 0.07	0.431 ± 0.0058	0.337 ± 0.023
COC(=O)N/N=C/c1c[n+]([O-])c2ccccc2[n+]1[O-] [Carbadox]	0.197 ± 0.014	0.23 ± 0.011	0.1488 ± 0.00015	0.116 ± 0.003	0.117 ± 0.0034	0.142 ± 0.0022	0.163 ± 0.015	0.192 ± 0.054	0.163 ± 0.017	0.168 ± 0.0094	0.143 ± 0.0067	0.157 ± 0.013	0.082 ± 0.0067
C#CCN[C@@H]1CCc2ccccc21 [Rasagiline]	0.224 ± 0.0077	0.281 ± 0.012	0.263 ± 0.011	0.19 ± 0.011	0.194 ± 0.023	0.142 ± 0.0024	0.245 ± 0.065	0.342 ± 0.075	0.186 ± 0.0077	0.243 ± 0.025	0.547 ± 0.014	0.421 ± 0.011	0.322 ± 0.0094
COCCOC(=O)C1=C(C)NC(C)=C(C(=O)OC(C)C)C1c1cccc([N+](=O)[O-])c1 (centres undefined) [Nimodipine]	0.18 ± 0.017	0.176 ± 0.062	0.0601 ± 0.0043	0.154 ± 0.0027	0.0632 ± 0.0037	0.08053 ± 0.00035	0.274 ± 0.024	0.487 ± 0.0068	0.169 ± 0.016	0.197 ± 0.037	0.325 ± 0.004	0.404 ± 0.025	0.0716 ± 0.011
NC(=O)c1cccnc1 [Nicotinamide]	0.2773 ± 0.0019	0.335 ± 0.0062	0.302 ± 0.0031	0.263 ± 0.014	0.238 ± 0.014	0.155 ± 0.0058	0.447 ± 0.0077	0.45 ± 0.033	0.214 ± 0.01	0.258 ± 0.043	0.509 ± 0.11	0.43 ± 0.024	0.453 ± 0.0089
O=C(Cn1ccnc1[N+](=O)[O-])NCCO [Etanidazole]	0.2444 ± 0.00084	0.306 ± 0.015	0.258 ± 0.0028	0.213 ± 0.0053	0.178 ± 0.0091	0.138 ± 0.0056	0.318 ± 0.027	0.423 ± 0.0082	0.202 ± 0.006	0.232 ± 0.0081	0.471 ± 0.019	0.406 ± 0.012	0.358 ± 0.016
CCCc1cc(=O)[nH]c(=S)[nH]1 [Propylthiouracil]	0.241 ± 0.0062	0.289 ± 0.025	0.263 ± 0.0094	0.219 ± 0.034	0.195 ± 0.0092	0.152 ± 0.0063	0.431 ± 0.04	0.45 ± 0.047	0.199 ± 0.0093	0.194 ± 0.019	0.55 ± 0.1	0.41 ± 0.015	0.345 ± 0.043
CN1C(C(=O)Nc2ccccn2)=C(O)c2ccccc2S1(=O)=O [Piroxicam]	0.195 ± 0.0024	0.229 ± 0.0073	0.253 ± 0.0061	0.18 ± 0.013	0.127 ± 0.0038	0.155 ± 0.003	0.321 ± 0.013	0.282 ± 0.042	0.181 ± 0.015	0.227 ± 0.068	0.4032 ± 0.0031	0.362 ± 0.1	0.259 ± 0.016
